Measured values: PubChem BioAssay AID1159580 (chemical genetic matrix, 2015)
“And” between values parts separate entries of the source, which are not always exact repeats. Identical values can stand only once. About 2,000 (36%) of roughly 5,500 compounds were called active. Roughly 18% stayed inconclusive and do not appear here. No stated cut-off is given here; in the data, active means normalized growth mostly below about 0.91 (no sharp cut-off); inconclusive means no clear call, values can overlap the other calls; inactive means mostly above about 0.92. The list shows a part of the results.

Assay: chemical genetic growth profiling, strain panel (AID 1159580);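 further: tested at 20 µM; growth read once vehicle control cultures reached saturation at 30 °C; 1 = growth at the plate median or of vehicle wells; lower values mean less growth of the strain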
Settings: S. cerevisiae deletion strains, growth OD

Measured: normalized growth

Oc1ccc(Cl)cc1Cc1cc(Cl)ccc1O
active: locus YAL013W, strain DEP1, hits give low values 0.0573 | locus YAL021C, strain ccr4, hits give low values 0.0695 | locus YAL026C, strain drs2, hits give low values 0.0747 | locus YAL030W, strain snc1, hits give low values 0.0569 | locus YBL061C, strain skt5, hits give low values 0.0645 | locus YBR009C, strain hhf1, hits give low values 0.0651 | locus YBR021W, strain FUR4, hits give low values 0.253 | locus YBR023C, strain chs3, hits give low values 0.07 | locus YBR171W, strain sec66, hits give low values 0.124 | locus YBR229C, strain ROT2, hits give low values 0.0685 | locus YBR231C, strain swc5, hits give low values 0.0629 | locus YBR279W, strain paf1, hits give low values 0.0982 | locus YCL011C, strain gbp2, hits give low values 0.0575 | locus YCL016C, strain dcc1, hits give low values 0.0745 | locus YCL029C, strain bik1, hits give low values 0.0624 | locus YCL061C, strain MRC1, hits give low values 0.107 | locus YCL069W, strain vba3, hits give low values 0.0848 | locus YCR088W, strain abp1, hits give low values 0.0882 | locus YDL005C, strain med2, hits give low values 0.0747 | locus YDL035C, strain GPR1, hits give low values 0.0712 | locus YDL040C, strain nat1, hits give low values 0.0791 | locus YDL074C, strain BRE1, hits give low values 0.092 | locus YDL101C, strain DUN1, hits give low values 0.0631 | locus YDL134C, strain PPH21, hits give low values 0.0596 | locus YDL185W, strain tfp1, hits give low values 0.0573 | locus YDL192W, strain arf1, hits give low values 0.0725 | locus YDR001C, strain nth1, hits give low values 0.107 | locus YDR069C, strain doa4, hits give low values 0.0709 | locus YDR101C, strain arx1, hits give low values 0.0668 | locus YDR137W, strain rgp1, hits give low values 0.0823 | locus YDR150W, strain NUM1, hits give low values 0.141 | locus YDR159W, strain sac3, hits give low values 0.0887 | locus YDR162C, strain NBP2, hits give low values 0.0492 | locus YDR195W, strain ref2 0.12 | locus YDR297W, strain sur2, hits give low values 0.0586 | locus YDR318W, strain mcm21, hits give low values 0.0649 | locus YDR334W, strain swr1, hits give low values 0.0861 | locus YDR335W, strain msn5, hits give low values 0.0832 | locus YDR388W, hits give low values 0.0554 | locus YDR392W, strain spt3, hits give low values 0.0992 | locus YDR502C, strain sam2, hits give low values 0.0624 | locus YEL003W, strain gim4, hits give low values 0.0565 | locus YEL037C, strain rad23, hits give low values 0.271 | locus YEL061C, strain CIN8 (second series), hits give low values 0.0757 | locus YEL061C, strain CIN8, hits give low values 0.0536 | locus YER015W, strain faa2, hits give low values 0.0622 | locus YER016W, strain bim1, hits give low values 0.0644 | locus YER110C, hits give low values 0.0746 | locus YER111C, strain swi4, hits give low values 0.0777 | locus YER155C, strain BEM2 (second series), hits give low values 0.109 | locus YER155C, strain BEM2, hits give low values 0.0649 | locus YER167W, strain BCK2, hits give low values 0.0527 | locus YFR010W, strain ubp6, hits give low values 0.185 | locus YGL078C, strain dbp3, hits give low values 0.0765 | locus YGL086W, strain mad1, hits give low values 0.0581 | locus YGL167C, strain pmr1, hits give low values 0.0782 | locus YGL173C, strain kem1, hits give low values 0.101 | locus YGL227W, strain vid30, hits give low values 0.0709 | locus YGL240W, strain doc1, hits give low values 0.08 | locus YGL248W, strain PDE1, hits give low values 0.0764 | locus YGL253W, strain hxk2, hits give low values 0.0817 | locus YGR078C, strain PAC10, hits give low values 0.0754 | locus YGR135W, strain pre9, hits give low values 0.0765 | locus YGR229C, strain SMI1, hits give low values 0.0636 | locus YGR252W, strain gcn5, hits give low values 0.146 | locus YHR013C, strain ard1, hits give low values 0.109 | locus YHR027C, strain rpn1, hits give low values 0.0641 | locus YHR030C, strain SLT2, hits give low values 0.0512 and 0.0939 | locus YHR079C, strain IRE1 (second series), hits give low values 0.0561 | locus YHR079C, strain IRE1, hits give low values 0.102 | locus YHR094C, strain hxt1, hits give low values 0.0607 | locus YHR129C, strain ARP1, hits give low values 0.0651 | locus YHR142W, strain chs7, hits give low values 0.0876 | locus YHR200W, strain rpn10, hits give low values 0.0673 | locus YIL066C, strain RNR3, hits give low values 0.0647 | locus YIL073C, strain SPO22, hits give low values 0.114 | locus YIL125W, strain kgd1, hits give low values 0.0642 | locus YIR030C, strain dcg1, hits give low values 0.0657 | locus YJL092W, strain hpr5, hits give low values 0.111 | locus YJL095W, strain BCK1 (second series), hits give low values 0.057 | locus YJL095W, strain BCK1, hits give low values 0.0553 and 0.0954 | locus YJL115W, strain asf1, hits give low values 0.201 | locus YJL129C, strain trk1, hits give low values 0.0878 | locus YJL134W, strain LCB3, hits give low values 0.0583 | locus YJL154C, strain vps35, hits give low values 0.0851 | locus YJL164C, strain tpk1, hits give low values 0.0647 | locus YJL166W, strain qcr8, hits give low values 0.0615 | locus YJL168C, strain set2, hits give low values 0.0792 | locus YJL187C, strain SWE1 (second series), hits give low values 0.0719 | locus YJL187C, strain SWE1, hits give low values 0.0599 | locus YJR043C, strain POL32, hits give low values 0.0779 | locus YJR066W, strain TOR1, hits give low values -0.000659
